SMILES strings stand for the structures. Values joined by “and” are separate entries in the source; they are usually repeats but may differ in a detail not shown here. Equal entries are not always repeated. The whole screen tested about 6,400 compounds, of which about 610 (9.5%) were called active. Cut-off read from the data, not from the text of the source: active = activity change below about -70%; inconclusive = no clear call, values can overlap the other calls; inactive = above that. What follows is part of a selection rich in actives, with near analogues and random picks from the rest. A structure can be active in one record and inactive in another.

A short description of the assay: Toxoplasma gondii ME49Luc growth in HeLa cells, luciferase, no IFN-y, primary screen (AID 1259421). Particulars: T. gondii ME49Luc in HeLa, 72 h, stronger effect = lower value, concentration not given here.
Turning to `CCN1CCN(C(=O)Cc2ccc(Nc3ncc(F)c(Nc4ccc(C(=O)Nc5ccccc5Cl)cc4)n3)cc2)CC1`, the activity change, negative = inhibition was -83.3% (active). As for `Fc1ccc(C(OCCN2CCN(CCCc3ccccc3)CC2)c2ccc(F)cc2)cc1`, the activity change, negative = inhibition was -67.4% (inactive) and 5.82% (inactive). For `O=C(CS(=O)C(c1ccccc1)c1ccccc1)NO` (configuration not stated), the activity change, negative = inhibition is 2.69% (inactive). In the case of `C[C@]12CC[C@H](OC3OC(O)C(O)C(O)C3O)C=C1CCC1C2CC[C@]2(C)[C@@H](c3ccc(=O)oc3)CC[C@]12O` (some centres not stated) it was -83.9% (active); in that of `CS(=O)(=O)Nc1ccc(Cc2noc(-c3ccc4[nH]cc(CCN)c4c3)n2)cc1`, 0.294% (inactive). For `CC(C(=O)OC1CC2CCC(C1)N2C)c1ccc(Br)cc1` (configuration not stated), the activity change, negative = inhibition was -1.35% (inactive) and 1.24% (inactive).

For the molecule `N[C@H](CO)Cc1ccccc1`, the activity change, negative = inhibition is 1.26% (inactive). `COc1ccc(C(=O)O)cc1OC`: the activity change, negative = inhibition was 8.1% (inactive). Consider `O=C1Nc2ccc(Cl)cc2C(c2ccccc2)=NC1O` (configuration not stated), for which the activity change, negative = inhibition is 20.6% (inactive). Regarding `CC(=O)N(C)c1cccc(-c2ccnc3c(C(=O)c4cccs4)cnn23)c1`, the activity change, negative = inhibition is 42.5% (inactive). On to `COC(=O)C[C@@](O)(CCC(C)(C)O)C(=O)O[C@@H]1C(OC)=C[C@]23CCCN2CCc2cc4c(cc2[C@@H]13)OCO4`, for which the activity change, negative = inhibition was -83.3% (active).

`CN1CC2CCCC(C1)C2OC(=O)C(O)(c1ccccc1)C1CCCC1` (configuration not stated): the activity change, negative = inhibition was 36% (inactive). `CCCCOC(=O)c1ccccc1C(=O)OCCCC`: the activity change, negative = inhibition was 3.08% (inactive) and -9.32% (inactive). Regarding `Fc1ccc(C(OCCN2CCN(C/C=C/c3ccccc3)CC2)c2ccc(F)cc2)cc1`, the activity change, negative = inhibition was -83.2% (active) and -79.9% (active). `c1ccc(CCCN2CCN(CCOC(c3ccccc3)c3ccccc3)CC2)cc1`: the activity change, negative = inhibition was -51.1% (inactive) and -1.58% (inactive). Consider `CCCCCCC(=O)O[C@H]1CC[C@H]2[C@@H]3CCC4=CC(=O)CC[C@]4(C)[C@H]3CC[C@]12C`, for which the activity change, negative = inhibition was -77% (active). Next, `c1ccc2sc(C3(N4CCCC4)CCCCC3)cc2c1`: 3.78% (inactive). As to `C=CC[C@]1(O)CCC2C3CCC4=CC(=O)CCC4=C3C=C[C@@]21C` (some centres not stated), the activity change, negative = inhibition was 11.2% (inactive).

With `CC(=O)O[C@@]12CO[C@@H]1C[C@H](O)[C@@]1(C)C(=O)[C@H](O)C3=C(C)[C@@H](O)C[C@@](O)([C@@H](OC(=O)c4ccccc4)[C@H]21)C3(C)C`, the activity change, negative = inhibition is -60.3% (inactive) and 13.9% (inactive). For the molecule `C[C@@H]1O[C@@H](O[C@@H]2C[C@@H](O)[C@]3(CO)[C@H]4[C@H](O)C[C@]5(C)[C@@H](C6=CC(=O)OC6)CC[C@]5(O)[C@@H]4CC[C@]3(O)C2)[C@H](O)[C@H](O)[C@H]1O`, the activity change, negative = inhibition is -77.1% (active). For the molecule `CCC1/C=C/C=C/C[C@H](C)[C@@H](O)[C@](C)(O)C(=O)[C@@H](C)[C@H](O)[C@@H](C)C(=O)[C@H](C)[C@@H](O)[C@H](C)/C=C/C(=O)OC2[C@@H](C)C(CC1)OC1(CC[C@@H](C)C(C[C@H](C)O)O1)[C@@H]2C` (some centres not stated), the activity change, negative = inhibition is -89.1% (active). For `C[C@]12CCC3[C@@H](CC[C@@]45O[C@@H]4C(=O)C(C#N)C[C@]35C)C1CC[C@@H]2O` (some centres not stated), the activity change, negative = inhibition was -74.3% (active). Regarding `C#Cc1cccc2c1c(C(=O)c1ccc(Cn3c(C)nc4cnccc43)c(F)c1)cn2C(=O)N(C)C`, the activity change, negative = inhibition was -7.53% (inactive).

As for `CC1CC(C)C(=O)C(C(O)CC2CC(=O)NC(=O)C2)C1` (configuration not stated), the activity change, negative = inhibition is -83.8% (active).

Turning to `C[C@H](N)Cc1ccccc1`, the activity change, negative = inhibition is 4.68% (inactive). `CC(C)[C@]1(O)[C@@H](OC(=O)c2ccc[nH]2)[C@@]2(O)[C@@]3(C)C[C@]4(O)O[C@@]5([C@H](O)[C@@H](C)CC[C@]35O)[C@@]2(O)C41C`: the activity change, negative = inhibition was 7.71% (inactive).

As for `COc1ccc(C[C@H]2NC[C@H](O)[C@H]2OC(C)=O)cc1`, the activity change, negative = inhibition was -80.3% (active) and -86.5% (active). Consider `Cn1cc(C(=O)C(=O)N[C@H]2CN3CCC2CC3)c2ccccc21`, for which the activity change, negative = inhibition was 3.13% (inactive) and -2.73% (inactive). As for `O=C1CC[C@@]2(O)[C@H]3Cc4ccc(O)c5c4C2(CCN3CC2CC2)[C@H]1O5`, the activity change, negative = inhibition was -9.85% (inactive).

On to `Cc1ccc2c(c1)Cc1c(C(=O)NN3CCCCC3)nn(-c3ccc(Cl)cc3Cl)c1-2`, for which the activity change, negative = inhibition is -71% (active) and -58.8% (inactive). In the case of `CN1CC(CNC(=O)OCc2ccccc2)CC2c3cccc4c3c(cn4C)CC21` (configuration not stated) it was 8.87% (inactive) and 8.34% (inactive); in that of `CC(C)c1ccc2c(c1O)CC[C@H]1C3=C(CC[C@]21C)C(=O)OC3`, 0.532% (inactive). In the case of `Cc1c(N2C(=O)[C@@H]3[C@H](O)CCN3C2=O)ccc(C#N)c1Cl` it was 8.89% (inactive); in that of `C=C1CC2C(CC[C@]3(C)C(=O)CCC23)[C@@]2(C)C=CC(=O)C=C12` (some centres not stated), 11.4% (inactive); in that of `O=C1CCCC2C3CC(CN12)[C@@H]1CCCCN1C3` (some centres not stated), 14.8% (inactive) and -1% (inactive). For the molecule `CN1CCC2=C(C1)c1ccccc1Cc1ccccc12`, the activity change, negative = inhibition is 3.96% (inactive). Consider `C[C@H](N)Cc1cnc[nH]1`, for which the activity change, negative = inhibition was 10.9% (inactive). For the molecule `CCN1CC2(COC(=O)c3ccccc3N3C(=O)CC(C)C3=O)CCC(OC)C34C5CC6C(OC)CC(O)(C5C6OC)C(O)(C(OC)C23)C14` (configuration not stated), the activity change, negative = inhibition was 4.55% (inactive). For `O=C(CCCN1CCC2(CC1)C(=O)NCN2c1ccccc1)c1ccc(F)cc1`, the activity change, negative = inhibition was 2.21% (inactive) and -33.3% (inactive). Next, `ClC=C(Cl)Cl`: 8.81% (inactive). Turning to `CN(C)[C@@H]1C(=O)C(C(N)=O)C(=O)[C@@]2(O)C(=O)C3C(=O)c4c(O)cccc4[C@@](C)(O)C3[C@H](O)C12` (some centres not stated), the activity change, negative = inhibition was -0.0524% (inactive). In the case of `c1ccc(C2CNCc3ccccc32)cc1` (configuration not stated) it was 5.48% (inactive). As to `C[C@H](NC(=O)[C@@H](N)Cc1ccc(O)cc1)C(=O)NCC(=O)N(C)[C@@H](Cc1ccccc1)C(=O)N[C@H](CO)CCS(C)=O` (some centres not stated), the activity change, negative = inhibition is 12.9% (inactive). As to `C[CH2][Hg][S]c1ccccc1C(=O)O`, the activity change, negative = inhibition was -88.9% (active) and -92.1% (active). On to `CNc1ccccc1C(=O)O`, for which the activity change, negative = inhibition was -1.44% (inactive). Next, `C[C@]12C[C@H]3S[C@H]3C[C@@H]1CC[C@@H]1[C@@H]2CC[C@]2(C)[C@@H](O)CC[C@@H]12`: -16.5% (inactive); `C[C@@H]1CC[C@@]2(OC1)O[C@H]1C[C@H]3[C@@H]4CC=C5C[C@H](O[C@@H]6O[C@@H](CO)[C@@H](O[C@@H]7O[C@@H](C)[C@H](O)[C@@H](O)[C@@H]7O)[C@H](O)[C@H]6O[C@@H]6O[C@@H](C)[C@H](O)[C@@H](O)[C@H]6O)CC[C@]5(C)[C@@H]4CC[C@]3(C)[C@@H]1[C@H]2C`: -18.3% (inactive); `C[C@]12CC[C@H]3[C@@H](CC[C@]4(O)C[C@@H](O)CC[C@]34C=O)[C@@]1(O)CC[C@@H]2C1=CC(=O)OC1`: -91% (active).

In the case of `CCCN(CCC)C1CCc2ccc(O)cc2C1` (configuration not stated), the activity change, negative = inhibition was -0.0815% (inactive) and 4.46% (inactive). Next, `O=C(O)c1ccc2[nH]cc(CCCCN3CC=C(c4ccccc4)CC3)c2c1`: 8.65% (inactive) and 4.54% (inactive). With `C[N+]1(C)CCc2cc3c(cc2C1[C@@H]1OC(=O)c2c1ccc1c2OCO1)OCO3` (some centres not stated), the activity change, negative = inhibition is -1.51% (inactive) and 8.52% (inactive). Next, `C[C@@H]1CN(C2CCC(C#N)(c3ccc(F)cc3)CC2)CC[C@]1(C(=O)O)c1ccccc1` (some centres not stated): -7.9% (inactive); `CN1CCC2(c3cccc(O)c3)Cc3nc4ccccc4cc3CC2C1` (configuration not stated): -1.33% (inactive); `CC(CO)NC(=O)C1C=C2c3cccc4[nH]cc(c34)C[C@H]2N(C)C1` (some centres not stated): 15.2% (inactive) and -0.618% (inactive). `CC1(C)C(=O)[C@@H]2O[C@@H]2[C@@]2(C)C1C[C@@H](O)[C@]1(C)C2CC[C@@]2(C)[C@H](c3ccoc3)OC(=O)C3OC321` (some centres not stated): the activity change, negative = inhibition was 20.5% (inactive). With `CNCC/C=C/c1cccnc1`, the activity change, negative = inhibition is 9.5% (inactive).

As for `CN1CC[C@@H]2CN3CCc4cccc(c43)[C@@H]2C1`, the activity change, negative = inhibition was 3.72% (inactive). Next, `COC[C@@H](NC(C)=O)C(=O)NCc1ccccc1`: -51% (inactive); `CN1Cc2ccccc2[C@@H]2c3cccc4[nH]cc(c34)C[C@H]21`: -78.9% (active).

As to `Cc1o[nH]c(=O)c1C[C@H](N)C(=O)O`, the activity change, negative = inhibition was 13.1% (inactive). Next, `c1cc2c(c(N3CCNCC3)c1)OCCO2`: -0.0388% (inactive); `C[C@]12CC[C@H](O)C[C@H]1CC[C@@H]1[C@@H]2CC[C@]2(C)[C@@H](C3=CC(=O)OC3)CC[C@]12O`: -86.6% (active). In the case of `CN1C2C[C@H](OC(=O)[C@H](CO)c3ccccc3)C[C@H]1[C@@H](O)C2` it was 4.91% (inactive); in that of `NC(=NCc1ccc(Cl)cc1)SCCCc1cnc[nH]1`, -1.21% (inactive) and -3.65% (inactive); in that of `C=C(C)[C@@H]1CCC(C)=C[C@H]1c1c(OC)cc(C)cc1OC`, 13.1% (inactive) and 2.72% (inactive). In the case of `C/C1=C/C[C@@H](/C(C)=C/c2csc(C)n2)OC(=O)C[C@H](O)C(C)(C)C(=O)[C@H](C)[C@@H](O)[C@@H](C)CCC1`, the activity change, negative = inhibition was -85.9% (active). Next, `COc1ccc2c(c1)[C@]13CCCC[C@H]1[C@H](C2)N(C)CC3`: 16.4% (inactive); `CC(=O)O[C@@H]1CC2C(C)(C)C(=O)C=C[C@]2(C)C2CC[C@]3(C)C(=CC(=O)O[C@H]3c3ccoc3)[C@@]21C` (some centres not stated): -83.5% (active); `O=C(O)C(Cl)Cl`: 30.7% (inactive). In the case of `CN1C(=O)N(C)C2C1N(C)C(=O)N2C` (configuration not stated) it was 5.58% (inactive). In the case of `C[C@@H]1CN(Cc2ccc(F)cc2)CCN1C(=O)COc1ccc(Cl)cc1NC(N)=O` it was -3.05% (inactive). On to `O=C1c2ccccc2C(=O)c2ccccc21`, for which the activity change, negative = inhibition is -6.04% (inactive).
